Test results taken from PubChem BioAssay (NCI).
About 79,000 compounds went through this panel and 15% of them were active in at least one assay; those are over-represented in the sample as a whole. Unmarked numbers belong to inactive results. Active and inactive are the calls of the source. Cut-off read from the data, not from the text of the source: active = growth inhibition above about 70%; inactive = the rest.

Tests used:
[1] = NCI Yeast Anticancer Drug Screen. Data for the rad50 strain (AID 155);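 note: 0% = growth of vehicle-only cultures of the same strain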; conditions: S. cerevisiae rad50 strain growth inhibition, active compounds read high
Method in brief: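 A DNA repair-deficient yeast mutant serves as the test organism; compound-induced growth inhibition is calculated against vehicle-treated cells.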

[2] = NCI Yeast Anticancer Drug Screen. Data for the mec2-1 strain (AID 157); conditions: S. cerevisiae mec2-1 strain, active compounds read high
Method in brief: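 Compounds were applied to mec2-1 yeast cells. Their growth was then compared with that of vehicle-treated cultures to give growth inhibition.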

[3] = NCI Yeast Anticancer Drug Screen. Data for the sgs1 mgt1 strain (AID 161);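 note: 0% = growth of cultures given vehicle only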; conditions: S. cerevisiae sgs1 mgt1 strain, active compounds read high
Method in brief: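 Compounds are added to genetically altered yeast, and growth is compared with cultures given vehicle alone to give percent inhibition.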

[4] = NCI Yeast Anticancer Drug Screen. Data for the cln2 rad14 strain (AID 165);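 note: 0% = growth equal to vehicle treated cultures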; conditions: S. cerevisiae cln2 rad14 strain, active compounds read high
Method in brief: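 Strain: cln2 rad14 yeast, altered in cell cycle control and DNA damage repair. Read-out: growth inhibition vs vehicle.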

[5] = NCI Yeast Anticancer Drug Screen. Data for the bub3 strain (AID 167); conditions: S. cerevisiae bub3 mutant strain, active compounds read high
Method in brief: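 Inhibition values come from growth of compound-treated mutant yeast normalised to vehicle-treated controls.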

[6] = NCI Yeast Anticancer Drug Screen. Data for the mlh1 rad18 strain (AID 175); conditions: S. cerevisiae mlh1 rad18 strain growth inhibition, active compounds read high
Method in brief: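 A repair-deficient yeast strain is exposed to test compound, and growth is scored relative to vehicle-treated controls.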

[7] = at 5.0 µM (retest, dose inferred, filed as 0.5)
[8] = at 50.0 µM (retest, dose inferred, filed as 5.0)

| SMILES | growth inhibition [1, 7] | growth inhibition [1, 8] | growth inhibition ([1]; at 50.0 µM) | growth inhibition [2, 7] | growth inhibition [2, 8] | growth inhibition ([2]; at 50.0 µM) | growth inhibition [3, 7] | growth inhibition [3, 8] | growth inhibition ([3]; at 50.0 µM) | growth inhibition [4, 7] | growth inhibition [4, 8] | growth inhibition ([4]; at 50.0 µM) | growth inhibition [5, 7] | growth inhibition [5, 8] | growth inhibition ([5]; at 50.0 µM) | growth inhibition [6, 7] | growth inhibition [6, 8] | growth inhibition ([6]; at 50.0 µM) |
| --- | --- | --- | --- | --- | --- | --- | --- | --- | --- | --- | --- | --- | --- | --- | --- | --- | --- | --- |
| CCCCCCCCCCCCCCCCCCOS(=O)(=O)O (tested in a mixture with another compound) | 1% | 63% | 56.4% | -35% | 76% (active) | 56.6% | -12% | 60% | 68.7% | -30% | 49% | 42.5% | -31% | 77% (active) | 67.5% | -27% | 80% (active) | 57.5% |
| O=C(n1c2ccccc2c2n[nH]c(=S)nc21)C(F)(F)F | 1% | -6% | 82.7% (active) | 0% | -2% | 39.1% | -3% | -2% | 83.5% (active) | -2% | -2% | 25.3% | 3% | -1% | 52.8% | -5% | 0% | 89.3% (active) |
| O=C(CCn1[nH]c(=O)c(Cl)c(Cl)c1=O)NNc1ccc([N+](=O)[O-])cc1[N+](=O)[O-] | 4% | 36% | 35.8% | -7% | 2% | -4.7% | 1% | 18% | -12.9% | -2% | 1% | -2.45% | 1% | 19% | 26.2% | 2% | 17% | 88.2% (active) |
| CCCCCCCC/C=C\CCCCCCCC(=O)O (tested in a mixture with another compound) | 4% | 97% (active) | 96.2% (active) | -1% | 100% (active) | 99.3% (active) | 3% | 98% (active) | 89.7% (active) | 2% | 96% (active) | -53.9% | -2% | 99% (active) | 95.3% (active) | 0% | 96% (active) | 97.1% (active) |
| C=C(c1ccc2nc(NC(=O)OC)[nH]c2c1)c1cccs1 | -4% | 47% | 61.3% | -7% | 88% (active) | 93.2% (active) | -4% | 72% (active) | 91.8% (active) | -9% | 18% | 41.1% | -3% | 84% (active) | 90.5% (active) | -9% | 92% (active) | 95% (active) |
| O=C(c1ccc(F)cc1)c1ccc(Cl)cc1Cl | 96% (active) | 98% (active) | 97% (active) | 100% (active) | 99% (active) | 98.7% (active) | 100% (active) | 99% (active) | 93.5% (active) | 99% (active) | 100% (active) | 98.2% (active) | 99% (active) | 100% (active) | 98.9% (active) | 99% (active) | 99% (active) | 99.2% (active) |
| CCOc1nc(N)nc(C)c1N=Nc1ccc(Cl)cc1Cl | 10% | 92% (active) | 72.8% (active) | 0% | 50% | 16.9% | 5% | 88% (active) | 22.4% | 15% | 77% (active) | 36.4% | 5% | 94% (active) | 73.8% (active) | 14% | 97% (active) | 45% |
| Nc1ccccc1/C=C/c1c[nH]c2ccccc12 | 11% | 97% (active) | 91.6% (active) | 4% | 98% (active) | 97.5% (active) | 5% | 98% (active) | 53.2% | -8% | 98% (active) | 95.6% (active) | 28% | 97% (active) | 97.7% (active) | 9% | 98% (active) | 97.3% (active) |
| O=C(CBr)c1cc(-c2ccc(Cl)cc2)nc2ccccc12 | 86% (active) | 98% (active) | 98.9% (active) | 95% (active) | 99% (active) | 99% (active) | 100% (active) | 99% (active) | 99% (active) | 35% | 98% (active) | 98% (active) | 95% (active) | 99% (active) | 98.7% (active) | 97% (active) | 98% (active) | 98.8% (active) |
| COc1ccccc1NC(=O)C1=C(C)NC(C)=C(C(=O)Nc2ccccc2OC)C1c1ccccc1[N+](=O)[O-] | 13% | 13% | 68% | 4% | 4% | 69.1% | 2% | 2% | 60.9% | 0% | 0% | 12% | 5% | 5% | 65.7% | 13% | 13% | 48.4% |
| Oc1ccccc1C1N(Cc2ccc(Cl)cc2)CCN1Cc1ccc(Cl)cc1 | 7% | 57% | 18.2% | 7% | 58% | 17.6% | 20% | 93% (active) | 46.5% | 14% | 58% | 62.6% | 22% | 81% (active) | 16.4% | 22% | 70% (active) | 18.4% |
| Cc1c[nH]c(=O)n(CC(=O)C2CCC3C4CCC5=CC(=O)CCC5(C)C4CCC23C)c1=O (configuration not stated) | 11% | 30% | 48.2% | 0% | -11% | 43.6% | -1% | 26% | 47.4% | -1% | 4% | 46.6% | 0% | 17% | 41.1% | 1% | 20% | 43.3% |
| Nc1nnc2nc(C(C(=O)c3ccccc3Cl)c3nc4nnc(N)n4[nH]c3=O)c(=O)[nH]n12 | -2% | -4% | 93.8% (active) | 1% | 0% | 99.8% (active) | -2% | -2% | 41.5% | -1% | -2% | 74.6% (active) | -1% | -7% | 99.5% (active) | 0% | -4% | 96.5% (active) |
| O=C(c1ccccc1)C1C(c2ccccc2)OP(c2ccccc2)(c2ccccc2)(c2ccccc2)C1c1ccccc1 (configuration not stated) | 83% (active) | 99% (active) | 99.7% (active) | 96% (active) | 99% (active) | 99.8% (active) | 83% (active) | 100% (active) | 99.8% (active) | 56% | 99% (active) | 99.5% (active) | 80% (active) | 99% (active) | 99.6% (active) | 84% (active) | 99% (active) | 99.8% (active) |
| Cc1ccccc1NC(=O)C1C(=O)N(c2ccccc2C)C(=O)/C1=N/O (configuration not stated) | -21% | 3% | -21.4% | 3% | 4% | 2.95% | -4% | -19% | -4.55% | -6% | 6% | -26.6% | 0% | 1% | -5.25% | -1% | -2% | 3.65% |
| CCc1nc(N)nc(N)c1-c1ccc(NCCc2ccccc2)c([N+](=O)[O-])c1 | 13% | 16% | 25.9% | 9% | 8% | -2.75% | 17% | 19% | 5.15% | 7% | 6% | 9.75% | 13% | 15% | 14.4% | 7% | 19% | 24.9% |
| CC(=O)Oc1ccc(Cl)cc1Cc1cc(Cl)ccc1OC(C)=O | 17% | 85% (active) | 94.2% (active) | -1% | 93% (active) | 90.7% (active) | 7% | 83% (active) | 94.5% (active) | -4% | 94% (active) | 89.2% (active) | -3% | 88% (active) | 94.5% (active) | 2% | 94% (active) | 95.2% (active) |
| COC(=O)C1C(O)C(C)C(=O)C(C)/C=C\C=C(C)C(=O)Nc2c(C)c(OC(C)=O)c3c(c2O)C(=O)C(C)=C2OCOC(=C23)C(C)=CC(C)(O)C(O)C(C)C1O (configuration not stated) | 9% | 52% | 88.1% (active) | -3% | 77% (active) | 88.8% (active) | 0% | 59% | 92.2% (active) | 9% | 75% (active) | 75.6% (active) | -4% | 76% (active) | 87.3% (active) | -19% | 68% | 81% (active) |
| ClCc1ccccc1Cc1ccccc1 | 18% | 82% (active) | 98.6% (active) | 21% | 63% | 95.2% (active) | 27% | 83% (active) | 97.8% (active) | -1% | 35% | 94.5% (active) | -5% | 58% | 97.6% (active) | 35% | 85% (active) | 98% (active) |
